Test results reported in the OligoGym collection.

target: FZR1; assay: pooled miR-30 sensor sort-seq; sequence = guide strand; conditions: shRNA

Going from TCATTCTGGATGACGATCTGGC to TGAGACTCCAGGATCCTCCAGG, the sensor-assay potency score (higher = more potent) falls from 0.47 to -0.492.

Going from TTTGTCGAACGGGTTTTGCTAA to TCTGGTTCTGTGAGTAGCCGTG, the sensor-assay potency score (higher = more potent) rises from -0.856 to -0.152.

Compared with TGAGAGGTCACAGAGCCGCGTC, TTCTCATTCTCGTTAATCCTGT is higher in sensor-assay potency score (higher = more potent): -0.649 for the first, -0.581 for the second.

Compared with TGTCCTGTCAGCGTGTTCCAGA, TTGCACACTTGGGAGCCCGTGT is higher in sensor-assay potency score (higher = more potent): -0.846 for the first, -0.748 for the second.

Going from TTCTGTGAGTAGCCGTGCGTGC to TCTGTGGACCACTTGAGCCCGC, the sensor-assay potency score (higher = more potent) rises from -1.08 to -0.976.

Sequence AACATGGACAGCTTCTTCCCTG has a sensor-assay potency score (higher = more potent) of -0.261.

target: GAA; assay: as above; conditions: shRNA

Going from TTCATGTCAATCCACATGCCGT to TAAACTGCAGGATTTCTGGCAC, the sensor-assay potency score (higher = more potent) rises from -0.999 to -0.0629.

Going from TTTGCAGGGATGTAGCAACAGC to TAGTCCAGGTCGTTCCACTGGA, the sensor-assay potency score (higher = more potent) rises from -1.16 to -0.244.

First: TTTGATCGTGAAGTGGAGGCGG
Second: TTCTCCAGCTTGTAGCTGGGGT
The sensor-assay potency score (higher = more potent) of the first is higher: 0.187 for the first, -0.57 for the second.

Compared with AATCTTATTAACACAGAGCAGC, TACTGCTGCACCACGCTCTTGG is higher in sensor-assay potency score (higher = more potent): -1.53 for the first, 0.362 for the second.

Compared with TAACACAGAGCAGCCCTCCAGG, TTGGTGTCGGGGCTGTAGGTGA is lower in sensor-assay potency score (higher = more potent): -0.565 for the first, -0.824 for the second.

Compared with TTCACGATCGTGTTATTCCTGG, TTAAGATTTAGAATCTCCCAAG is lower in sensor-assay potency score (higher = more potent): -0.238 for the first, -0.492 for the second.

Going from TTGTGCAGGTTGTAGTGTGTGG to TTTAGAATCTCCCAAGTCCTGT, the sensor-assay potency score (higher = more potent) rises from -0.0928 to 0.11.

Compared with TACAATCTTATTAACACAGAGC, TTGTGGTTCCGCATGAAGGGGT is higher in sensor-assay potency score (higher = more potent): -0.86 for the first, -0.144 for the second.

Compared with TTGTTGAACGTGAAGTCCCTCC, TTGAACGTGAAGTCCCTCCGGG is higher in sensor-assay potency score (higher = more potent): 0.0246 for the first, 0.671 for the second.

Compared with TTAGCTGGATCTTTGATCGTGA, TGAACGTGAAGTCCCTCCGGGA is lower in sensor-assay potency score (higher = more potent): 0.689 for the first, -0.701 for the second.

Going from TTAAACTGCAGGATTTCTGGCA to TAGAGGTTCGCACCGGGCGTGG, the sensor-assay potency score (higher = more potent) falls from 0.151 to -1.37.

First: TTGATCGTGAAGTGGAGGCGGT
Second: TCCTCGGAGAACTCCACGCTGT
The sensor-assay potency score (higher = more potent) of the first is higher: -0.412 for the first, -1.76 for the second.

target: GAB3; assay: as above; conditions: shRNA

Compared with TTGCAGACCTGACTGATGCTGT, TTGCTGGAGTGCTTGTTCCTGT is lower in sensor-assay potency score (higher = more potent): 0.324 for the first, -0.331 for the second.

First: TTTCCTTGAATCGTTATGCTTT
Second: TTTTCTATCTCCAATCTGGTGT
The sensor-assay potency score (higher = more potent) of the first is higher: 0.221 for the first, 0.0351 for the second.

In the case of TTGAGATCTCTATTCACTGGGG, the sensor-assay potency score (higher = more potent) is reported as 0.467.
